Only some compounds are listed: those with a hit (about 12% of all), similar ones and a draw of the others.
PLK1 PBD inh = qHTS for Inhibitors of PLK1-PDB (polo-like kinase 1 - polo-box domain): Primary Screen. AID 720504, 2013. Serine/threonine-protein kinase PLK1 (Homo sapiens), P53350. Potency, µM, for the others: max response, negative = inhibition, usual class: inhibitors. 360,000 compounds, 2.8% hits. Plk1 PBD binding of FITC phosphopeptide, fluorescence polarization; note: series mostly up to about 57 µM; % is set by controls: 0 for no effect and ±100 for the full control effect; nearly all actives have a fitted effect of over 65% in size
Target sequence (P53350 whole entry, looked up, the tested form may be a part): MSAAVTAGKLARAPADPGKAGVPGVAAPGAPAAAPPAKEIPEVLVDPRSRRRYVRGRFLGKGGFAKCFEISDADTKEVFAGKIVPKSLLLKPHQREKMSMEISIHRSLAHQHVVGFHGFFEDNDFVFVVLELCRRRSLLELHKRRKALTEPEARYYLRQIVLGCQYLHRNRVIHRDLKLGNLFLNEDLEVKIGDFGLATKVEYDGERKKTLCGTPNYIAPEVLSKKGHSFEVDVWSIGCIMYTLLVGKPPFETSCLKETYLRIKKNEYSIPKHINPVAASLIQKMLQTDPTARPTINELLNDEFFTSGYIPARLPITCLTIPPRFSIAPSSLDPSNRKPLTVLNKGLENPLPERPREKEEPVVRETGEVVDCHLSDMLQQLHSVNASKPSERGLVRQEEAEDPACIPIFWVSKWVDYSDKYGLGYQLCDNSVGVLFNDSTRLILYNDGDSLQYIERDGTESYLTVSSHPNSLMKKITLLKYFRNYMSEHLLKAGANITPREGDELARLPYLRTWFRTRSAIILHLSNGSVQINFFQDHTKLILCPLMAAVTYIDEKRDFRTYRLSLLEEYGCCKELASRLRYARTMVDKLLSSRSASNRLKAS
HP1b chromo inh = HTS for Inhibitors of HP1-beta Chromodomain Interactions with Methylated Histone Tails | Chromobox protein homolog 1 (Homo sapiens), P83916 | AlphaScreen HP1-beta / biotin-H3K9me3 peptide binding | Potency, µM (series often up to 114 µM), for inactives: top-dose activity change, negative = inhibition, actives largely listed as inhibitors | 390,000 compounds, 0.56% hits; note: nearly all actives have a fitted effect of over 70% in size
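AlphaScreen: HP1-beta (50 nM) preformed 30 min with biotin-H3(1-18)K9me3 peptide (50 nM) in PBS pH 7.4, 0.01% Tween-20. Compound added for 30 min at RT, then streptavidin donor/nickel chelate acceptor beads (10 ug/mL) for 30 min.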
Sfp PPTase inh = qHTS Assay for Inhibitors of Bacillus subtilis Sfp phosphopantetheinyl transferase (PPTase); Potency, µM, for inactives: largest response in the series, negative = inhibition, most hits filed as inhibitors; Biochemical Sfp PPTase activity, qHTS; 4'-phosphopantetheinyl transferase ffp (Bacillus subtilis), Q9F4F7; 310,000 compounds, 3.5% hits;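 note: the enzyme is Sfp with the accession as filed and its product quenches rhodamine fluorescence; 0% = enzyme reaction without inhibitor and -100% = no enzyme wells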
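With Hepes-Na pH 7.6 buffer containing 10 mM MgCl2, Sfp (15 nM) modified BHQ-2-YbbR (12.5 uM) using rhodamine-CoA (5 uM). Two reads 30 minutes apart at 525/598 nm yielded each well's rate.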
BAZ2B block = qHTS Assay for Inhibitors of BAZ2B; Bromodomain adjacent to zinc finger domain protein 2B (Homo sapiens), Q9UIF8; 360,000 compounds, 4.4% hits; AID 504333, 2011; Potency, µM (doses to about 114 µM), for the others: at the top dose activity change, negative = inhibition, hits mostly inhibitors; AlphaScreen BAZ2B-H3K14Ac peptide displacement; note: % is set by controls: 0 for no effect and ±100 for the full control effect; nearly all actives have a fitted effect of over 60% in size
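AlphaScreen displacement of biotin-H3(5-23)K14Ac peptide (50 nM final) from BAZ2B (50 nM final) in PBS pH 7.4, 0.01% Tween-20; complex preformed 30 min RT, then compounds (top 110 uM) 30 min RT, beads 20 min dark.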
G9a block = qHTS Assay for Inhibitors of Histone Lysine Methyltransferase G9a; Histone-lysine N-methyltransferase EHMT2 (Homo sapiens), Q96KQ7; G9a H3K9 monomethylation, AlphaScreen, 2 h; Potency, µM (top dose mostly 102 µM), for inactives: at the highest dose activity, negative = inhibition, hits mostly inhibitors; 350,000 compounds, 8.8% hits; AID 504332, 2011; note: % is set by controls: 0 for no effect and ±100 for the full control effect; nearly all actives have a fitted effect of over 75% in size
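Enzyme 20 nM + cpd, 15 min RT; add b-H3K9 pep 500 nM / SAM 20 uM; 2 h RT; anti-H3K9me1 Ab 0.5 ug/mL + SA donor / anti-rabbit acceptor beads 20 ug/mL each, 10 min; AlphaScreen read.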
JMJD2A Tudor = qHTS Assay for Inhibitors of JMJD2A-Tudor Domain | Potency, µM (series often up to 114 µM), for inactives: at the top dose activity change, negative = inhibition, actives largely listed as inhibitors | AID 504339, 2011 | 390,000 compounds, 4.4% hits | AlphaScreen JMJD2A-Tudor / H3K4me3 peptide binding | Lysine-specific demethylase 4A (Homo sapiens), O75164; note: % is set by controls: 0 for no effect and ±100 for the full control effect; nearly all actives have a fitted effect of over 50% in size
An asterisk follows results filed as active; [ ] = dose if it differs, or a comment. Calls come from the whole dose curve; as a rule, active = well fitted curve in the direction sought with a large enough effect; inconclusive = small, poorly fitted or top-dose-only effect, or another doubt; inactive = no such curve, though single readings can be large; an effect the other way counts as inactive or inconclusive. Potency is the fitted concentration of half-maximal effect.

How did CCC1CCCCN1C(=O)COC(=O)CSc1ccc(C(N)=O)cc1[N+](=O)[O-] (centres undefined) do in these assays?
PLK1 PBD inh: -11%; HP1b chromo inh: 50%; BAZ2B block: 7%; G9a block: 3%[12.7 µM]; JMJD2A Tudor: -7%

How did C=CCNC(=S)/N=c1/ccccn1CCC do in these assays?
PLK1 PBD inh: -22%; HP1b chromo inh: 22%; Sfp PPTase inh: 5%; BAZ2B block: -7%; G9a block: -9%[12.7 µM]; JMJD2A Tudor: -6%

How did CC1CCCCC1NC(=O)c1cc2ccccc2o1 (centres undefined) do in these assays?
PLK1 PBD inh: 30µM*; HP1b chromo inh: 31%; Sfp PPTase inh: -14%; BAZ2B block: -38%; G9a block: inconclusive; JMJD2A Tudor: -13%[57.1 µM]

What do the screens show for `CC(C)CCNC(=O)CN1C(=O)c2cccnc2Sc2ccccc21`?
HP1b chromo inh: 27%; BAZ2B block: -3%; G9a block: 11%[59 µM]; JMJD2A Tudor: -13%

What do the screens show for `Cc1ccc(C)c(C(=O)COC(=O)CCN2C(=O)C3C4CCC(C4)C3C2=O)c1` (centres undefined)?
PLK1 PBD inh: -7%; HP1b chromo inh: 24%; Sfp PPTase inh: 7%; BAZ2B block: 0%; G9a block: -8%; JMJD2A Tudor: -8%

Results for Brc1c(OCCOCCn2cncn2)ccc2ccccc12 ?
PLK1 PBD inh: 17µM*; HP1b chromo inh: -4%; Sfp PPTase inh: 6%; BAZ2B block: -1%; G9a block: 7%[59 µM]; JMJD2A Tudor: -17%[11.4 µM]

How did COc1cc(NC(=O)COC(C)=O)c(C)cc1[N+](=O)[O-] do in these assays?
PLK1 PBD inh: 27µM*; HP1b chromo inh: 27%; Sfp PPTase inh: 14%; BAZ2B block: -6%; G9a block: 2%[59 µM]; JMJD2A Tudor: -23%

How did Cc1ccc(C2=Nc3ccccc3SC(c3cccc([N+](=O)[O-])c3)C2)cc1 (centres undefined) do in these assays?
PLK1 PBD inh: 1%; HP1b chromo inh: 8%; Sfp PPTase inh: 8.9µM*; BAZ2B block: 22µM*; G9a block: 45µM*; JMJD2A Tudor: inconclusive

Results for Cc1ccc(C)c(Cn2c(O)c(N=NC(=S)Nc3ccccc3F)c3ccccc32)c1 ?
PLK1 PBD inh: 24µM*; HP1b chromo inh: inconclusive; Sfp PPTase inh: -17%; BAZ2B block: 1%; G9a block: inconclusive; JMJD2A Tudor: inconclusive

What do the screens show for `CCN(CC)c1ccc(/C=N/N2CCOCC2)c(O)c1`?
PLK1 PBD inh: 10%; HP1b chromo inh: 6%; Sfp PPTase inh: -13%; BAZ2B block: -34%; G9a block: inconclusive; JMJD2A Tudor: -26%

What do the screens show for `CCNC(=O)C1(C)CCN(Cc2csc(-c3ccccc3)n2)C1` (centres undefined)?
PLK1 PBD inh: -11%

What do the screens show for `O=C(Nc1ccc(C(=O)O)cc1)/C(=C\c1ccco1)NC(=O)c1ccc(Br)o1`?
PLK1 PBD inh: 30µM*; HP1b chromo inh: inconclusive; Sfp PPTase inh: 50µM*; BAZ2B block: -2%; G9a block: 35µM*; JMJD2A Tudor: inconclusive

Results for Clc1cccc(Cl)c1OCCCCN1CCCCC1 ?
PLK1 PBD inh: 5%; HP1b chromo inh: inconclusive; Sfp PPTase inh: 10%; BAZ2B block: 79µM*; G9a block: 22µM*; JMJD2A Tudor: 20µM*

What do the screens show for `O=C(O)C1CCCCC1C(=O)Nc1cccc(Br)c1` (centres undefined)?
PLK1 PBD inh: -20%; HP1b chromo inh: 25µM*; BAZ2B block: inconclusive; G9a block: 16%[2.33 µM]; JMJD2A Tudor: 25µM*

How did O=C(NNC(=O)C1CC=CCC1C(=O)O)c1ccc(Cl)cc1 (centres undefined) do in these assays?
PLK1 PBD inh: -1%; HP1b chromo inh: 30%; Sfp PPTase inh: 7%; BAZ2B block: -28%; G9a block: -24%; JMJD2A Tudor: -2%[11.4 µM]

How did CCOc1ccc(N=Nc2c(=O)[nH]n3c(C)cc(C)nc23)cc1 do in these assays?
PLK1 PBD inh: -2%; HP1b chromo inh: inconclusive; Sfp PPTase inh: -11%; BAZ2B block: inconclusive; G9a block: 7.1µM*; JMJD2A Tudor: inconclusive

How did Cc1ccc(NC(=S)N2CCc3[nH]c4ccccc4c3C2)cc1 do in these assays?
PLK1 PBD inh: 0%; HP1b chromo inh: -30%; Sfp PPTase inh: 7%; BAZ2B block: 25µM*; JMJD2A Tudor: inconclusive

What do the screens show for `Cc1ccc(NS(=O)(=O)c2cc([N+](=O)[O-])ccc2NNC(=S)Nc2cccc(Cl)c2)c(C)c1`?
PLK1 PBD inh: inconclusive; HP1b chromo inh: inconclusive; Sfp PPTase inh: 7.9µM*; BAZ2B block: 20µM*; G9a block: 16µM*; JMJD2A Tudor: inconclusive

What do the screens show for `Cc1c(CNC2CCCCCC2)c(C(=O)O)c(C)n1Cc1cccc(Cl)c1`?
HP1b chromo inh: 29%; BAZ2B block: -26%; G9a block: -1%[59 µM]; JMJD2A Tudor: inconclusive

How did CC(C)Cn1cc(NC(=O)N2CCN(c3ccc(F)cc3)CC2)c2ccccc2c1=O do in these assays?
HP1b chromo inh: 19%; BAZ2B block: 7%[57.1 µM]; G9a block: -10%[59 µM]; JMJD2A Tudor: -11%

What do the screens show for `S=C1NC2(CCS1)Oc1ccccc1C1CC(c3ccccc3)=NN12` (centres undefined)?
Sfp PPTase inh: inconclusive; BAZ2B block: inconclusive; G9a block: 50µM*

What do the screens show for `O=C(Nc1ccc(Nc2ccccc2)cc1)c1ccccc1`?
PLK1 PBD inh: 0%; HP1b chromo inh: 14%; JMJD2A Tudor: inconclusive

What do the screens show for `CNC(=O)CCCCCNS(=O)(=O)c1ccc(C)cc1`?
PLK1 PBD inh: 19µM*; HP1b chromo inh: inconclusive; Sfp PPTase inh: -6%; BAZ2B block: 5%; G9a block: -1%[59 µM]; JMJD2A Tudor: -10%[11.4 µM]

What do the screens show for `Cc1ccc(-n2nc3ccc(NC(=O)C(C)C)cc3n2)cc1`?
PLK1 PBD inh: inconclusive; HP1b chromo inh: 5%; Sfp PPTase inh: -2%; BAZ2B block: inconclusive; G9a block: 13µM*; JMJD2A Tudor: -13%

Source: PubChem BioAssay (National Center for Advancing Translational Sciences (NCATS))
